# High-throughput results from PubChem.
# MEKK2 WT-MEK5: raises or lowers MEK5 binding to wildtype human MEKK2 PB1 domain. Q9Y2U5. bead flow cytometry, Alexa488-MEK5 binding to MEKK2 WT; actives lie on both sides. binding response (% of control), % at 10 µM. 1.1% of 290,000 active. AID 1531; in the data active means binding response below about 67% or above about 130%
# MEKK2mut PB1 HTS: signal of MEK5 binding to mutant human MEKK2 PB1 domain; AID 1530; 0.35% of 290,000 active; percent response, % at 10 µM; bead flow cytometry, Alexa488-MEK5 binding to MEKK2 mutant; in the data active means percent response above about 24%, passing the limit was not always enough
# MEKK3 PB1 HTS: modulators (inhibitors or enhancers) of MEK5 binding to human MEKK3 PB1 domain | bead-based flow cytometry, Alexa488-MEK5 binding to MEKK3; actives lie on both sides; 0 = blocked by unlabeled MEK5, 100 = vehicle | 1.4% of 290,000 active | binding response (% of control), % at 10 µM | Q99759 | AID 1529;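 active means binding response more than 3 SD above or below the average of its plate-row segment, actives on both sides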;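 further: Alexa488 bead fluorescence after subtracting the streptavidin-only scavenger bead signal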
# GRK2 inh: inhibitors of human GRK2 displacing RNA aptamer. P25098. bead flow cytometry, FAM-aptamer displacement from GRK2. 0.59% of 330,000 active. inhibition of aptamer binding, % at 10 µM. AID 488847;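 active means inhibition of aptamer binding above 40%, roughly 3 SD of noise, on plates passing a quality check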;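 further: median bead fluorescence of bound FAM aptamer so fluorescent compounds give negative values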
# Target sequence (P25098 whole entry, looked up): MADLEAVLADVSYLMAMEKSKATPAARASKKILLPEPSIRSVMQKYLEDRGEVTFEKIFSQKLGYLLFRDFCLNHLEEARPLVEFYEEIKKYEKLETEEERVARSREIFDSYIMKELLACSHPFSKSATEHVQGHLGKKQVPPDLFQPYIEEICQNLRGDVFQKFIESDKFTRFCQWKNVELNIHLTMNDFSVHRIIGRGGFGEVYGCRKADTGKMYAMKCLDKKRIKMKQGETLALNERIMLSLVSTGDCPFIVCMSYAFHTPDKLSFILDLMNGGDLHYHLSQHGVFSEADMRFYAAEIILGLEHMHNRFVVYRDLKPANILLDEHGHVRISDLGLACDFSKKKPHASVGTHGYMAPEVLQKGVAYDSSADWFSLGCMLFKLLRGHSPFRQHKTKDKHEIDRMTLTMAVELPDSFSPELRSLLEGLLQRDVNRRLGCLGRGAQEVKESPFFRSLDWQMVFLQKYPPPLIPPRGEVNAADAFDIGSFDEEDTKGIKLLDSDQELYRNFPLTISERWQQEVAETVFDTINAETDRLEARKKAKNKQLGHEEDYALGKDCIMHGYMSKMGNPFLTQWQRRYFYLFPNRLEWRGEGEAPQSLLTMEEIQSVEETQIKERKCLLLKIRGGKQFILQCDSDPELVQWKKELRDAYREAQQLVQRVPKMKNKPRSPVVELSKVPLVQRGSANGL
# MEKK2wt confirm: raises or lowers MEK5 binding to wildtype human MEKK2, retest; shares compounds with MEKK3 PB1 HTS; AID 1892; binding response (% of control), % at 10 µM; bead flow cytometry, Alexa488-MEK5 binding to MEKK2 WT; actives lie on both sides; 2.4% of 5,900 active; in the data active means binding response below about 16% or above about 210%; inactive means in between
# MEKK2mut-MEK5: signal of MEK5 binding to mutant human MEKK2, retest; 2% of 5,900 active; percent response, % at 10 µM; shares compounds with MEKK3 PB1 HTS; AID 1893; bead flow cytometry, Alexa488-MEK5 binding to MEKK2 mutant; in the data active means percent response mostly above about 71%, no sharp cut-off; inactive means mostly below about 38%;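 further: higher means compound restores mutant binding toward wildtype level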
# MEKK3-MEK5 inh: confirmation of inhibitors of MEK5 binding to human MEKK3; shares compounds with MEKK3 PB1 HTS; bead flow cytometry, Alexa488-MEK5 binding to MEKK3; stronger effect = lower value; binding response (% of control), % at 10 µM; 1.8% of 5,900 active; AID 1894;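 active means binding response below 72% of control, or above a set upper limit, though filed actives all read lower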;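 further: 100% = DMSO only wells and 0% = binding blocked by excess unlabeled MEK5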
# Numbers without * were called inactive; . = not tested or not shown; [ ] = dose if it differs, or a comment. Sampled rows, rich in hits. Any-hit rate of the full collection: about 2.5%.
SMILES,MEKK2 WT-MEK5,MEKK2mut PB1 HTS,MEKK3 PB1 HTS,GRK2 inh,MEKK2wt confirm,MEKK2mut-MEK5,MEKK3-MEK5 inh
CCCCNc1cc(C)nc(NCc2ccccc2)n1,133.0,10.0,106.0,0.0,.,.,.
O=C(c1ccco1)N1CCN(CC(O)COc2ccc(Br)cc2)CC1 (stereo not drawn),97.0,1.0,97.0,0.0,.,.,.
COc1cccc2cc(-c3nnc(SCC(=O)Nc4cc(C(F)(F)F)ccc4Cl)n3N)oc12,83.0,-8.0,87.0,1.0,.,.,.
COc1cc(CC(=O)OCC(=O)Nc2cc([N+](=O)[O-])ccc2Cl)cc(OC)c1OC,58.0*[inhibitor],9.0,97.0,5.0,90.0,-6.0,97.0
COc1ccc(/C=C/C(=O)N2CCN(S(=O)(=O)/C=C/c3ccccc3)CC2)cc1OC,108.0,0.0,145.0*,0.0,102.0,6.0,104.0
COc1ccc(C(=O)CN2C(=O)NC3(CCCCC3)C2=O)cc1OC,125.0,7.0,146.0*,0.0,102.0,7.0,106.0
NC(=O)CC(NC(=O)c1ccccc1)c1ccc(N2CCC(Br)CC2)c([N+](=O)[O-])c1 (stereo not drawn),97.0,-2.0,77.0*[inhibitor],0.0,91.0,-14.0,91.0
CCOC(=O)N/N=C/c1c(C)c(C(=O)c2ccc(F)cc2)n2ccccc12,67.0,-12.0,74.0*[inhibitor],1.0,105.0,-6.0,100.0
Cn1c(=O)c2cc(S(=O)(=O)NC(Cc3ccccc3)C(=O)NCC3CCCO3)ccc2n(C)c1=O (stereo not drawn),123.0,4.0,138.0*,0.0,96.0,-4.0,97.0
COCCNC(=O)CSc1nc(-c2ccc(OC)c(OC)c2)cc(C(F)(F)F)n1,87.0,-12.0,79.0*[inhibitor],1.0,93.0,0.0,89.0
Cc1cccc(CN2CCN(CC(=O)NCCCN3CCCC3=O)C2=O)c1,86.0,-11.0,81.0,1.0,.,.,.
CCC1(CC)C(=O)C2=C3C1[C@H](C(=O)OC)C=C(C(=O)OC)C[C@H]3[C@H]1C(=O)NC(=O)[C@H]1[C@H]2C (stereo partly drawn),101.0,1.0,105.0,0.0,.,.,.
CCC(c1nnnn1Cc1cccs1)N1CCN(C(=O)c2ccco2)CC1 (stereo not drawn),-1.0*[inhibitor],-13.0,0.0*[inhibitor],0.0,96.0,2.0,102.0
O=C(COC(=O)c1n[nH]c2ccccc12)NC(=O)NC1CCCCC1,111.0,4.0,109.0,2.0,.,.,.
CN(CC(=O)Nc1ccc(Cl)cc1)CC(=O)Nc1ccc(F)c(F)c1F,104.0,0.0,131.0*,0.0,104.0,2.0,106.0
CCN(CC(=O)Nc1ccc(NC(C)=O)cc1)C(=O)c1n[nH]c(=O)c2ccccc12,72.0,-34.0,55.0*[inhibitor],0.0,100.0,4.0,103.0
COc1ccc(Nc2ccc(C(N)=O)cc2[N+](=O)[O-])cc1,84.0,-3.0,57.0*[inhibitor],3.0,103.0,5.0,105.0
Fc1ccc(-[n+]2nc(Nc3ccccc3)sc2-c2c3ccccc3cc3ccccc23)cc1,133.0,31.0*,105.0,8.0,172.0,50.0,105.0
C#CC(=O)N(c1cccc(OC)c1)C(C(=O)NC1CCCC1)c1cccs1 (stereo not drawn),101.0,2.0,98.0,3.0,.,.,.
CCCC(=O)NNC(=O)CC(=O)Nc1ccccc1C(=O)O,110.0,13.0,103.0,4.0,.,.,.
CCN(CC)CCNc1nc(SC)nc2sc3c(c12)CCN(C)C3,117.0,16.0,107.0,0.0,.,.,.
CCOc1cc(/C=C(\C#N)C(N)=O)ccc1OCc1c(C)no[n+]1[O-],99.0,-4.0,102.0,1.0,.,.,.
CCCCCCc1cc2cc(-c3nnc(-c4ccccc4O)o3)c(=O)oc2cc1O,71.0*[inhibitor],5.0,101.0,4.0,100.0,-1.0,108.0
CCc1ccc(NC(=O)CSc2nc3ccccc3c(=O)n2CCCC(=O)N2CCCC2)cc1,91.0,-6.0,98.0,2.0,.,.,.
COc1ccc(-c2cc(C#N)nc(N3CCNCC3)n2)cc1,215.0*,57.0*,84.0,0.0,223.0*,71.0*,95.0
SMILES,MEKK2 WT-MEK5,MEKK2mut PB1 HTS,MEKK3 PB1 HTS,GRK2 inh,MEKK2wt confirm,MEKK2mut-MEK5,MEKK3-MEK5 inh
Cc1cc(NC(=O)CCSc2ccccc2)ccc1Br,113.0,-1.0,133.0*,0.0,104.0,-4.0,105.0
O=C(COC(=O)Cc1ccc(F)cc1)NC(=O)NC1CCCC1,.,.,.,0.0,.,.,.
C=CCNC(=O)c1c(Cl)nc(C)c([N+](=O)[O-])c1C,112.0,2.0,155.0*,0.0,97.0,-1.0,100.0
COc1cc(CN2CCN(C(c3ccccc3)c3ccccc3)CC2)cc(OC)c1OC,119.0,9.0,104.0,1.0,.,.,.
CCN(CC)c1ccc2c(C)c(Cl)c(=O)oc2c1,100.0,-2.0,101.0,0.0,.,.,.
CCCCCCCCSc1nnc(-c2ccc(OC)cc2)o1,108.0,5.0,108.0,0.0,.,.,.
Cc1nn(C)c2c(=O)c(=O)c2n(C)[nH]1,91.0,-5.0,95.0,1.0,.,.,.
CCOc1ccccc1NC(=O)CCC(=O)Nc1ccccc1OCC,97.0,2.0,100.0,0.0,.,.,.
CC1CC2=C(C(=O)O1)C(c1ccc(Cl)cc1)Nc1ccccc1N2 (stereo not drawn),91.0,-1.0,71.0*[inhibitor],0.0,104.0,8.0,104.0
CC(C)NC(=O)CCS(=O)(=O)c1ccc(Br)s1,108.0,4.0,101.0,2.0,.,.,.
CCCCn1c2nc3ccccc3nc2c2c(=O)n(-c3ccccc3)cnc21,102.0,1.0,108.0,0.0,.,.,.
COc1cc(CN(C2CCCCC2C)S(=O)(=O)c2ccc(S(=O)(=O)NC3CC3)cc2)cc(OC)c1OC (stereo not drawn),114.0,-2.0,111.0,0.0,.,.,.
C/C(=N\NC(=O)Nc1ccccc1)c1ccc2ccccc2c1,101.0,-2.0,100.0,100.0*,.,.,.
Cc1ccc2c(C(=O)CN3CCCCC3CCO)c(C)[nH]c2c1 (stereo not drawn),101.0,0.0,101.0,0.0,.,.,.
O=Cc1cc(Cl)ccc1OCCN1CCC(Cc2ccccc2)CC1,140.0*,10.0,110.0,0.0,132.0,22.0,109.0
CCC(C)c1ccc(NC(=O)COc2c(F)c(F)c(C(F)(F)F)c(F)c2F)cc1 (stereo not drawn),106.0,19.0,103.0,1.0,.,.,.
COc1ccc(-c2nnn(CC(=O)c3ccc4c(c3)OCCO4)n2)cc1OC,103.0,6.0,123.0*,0.0,106.0,5.0,104.0
O=C(CSc1nnnn1-c1ccccc1)NCCCN1CCCC1=O,.,.,.,0.0,.,.,.
O=C(CC1CCCC1)Nc1nnc(C2CC2)s1,104.0,4.0,109.0,1.0,.,.,.
